Screening data (PubChem BioAssay)
Rows were chosen to be rich in hits. Some 0.49% of all compounds tested hit in one or more screens of this group.
Vif-A3G inh – Vif-A3G binding inhibition; HeLa A3G-eYFP + Vif (tagged APOBEC3G with the HIV-1 protein that degrades it), YFP fluorescence, overnight; hit rate 0.076% among 410,000; Potency, µM (highest dose often 46.1 µM), for the others: top-dose activity, negative = active, actives largely listed as inhibitors; Q9HC16; note: potency is the fitted concentration of half-maximal effect; % is set by controls: 0 for no effect and ±100 for the full control effect; nearly all actives have a fitted effect of over 60% in size
Target sequence (Q9HC16 whole entry, looked up): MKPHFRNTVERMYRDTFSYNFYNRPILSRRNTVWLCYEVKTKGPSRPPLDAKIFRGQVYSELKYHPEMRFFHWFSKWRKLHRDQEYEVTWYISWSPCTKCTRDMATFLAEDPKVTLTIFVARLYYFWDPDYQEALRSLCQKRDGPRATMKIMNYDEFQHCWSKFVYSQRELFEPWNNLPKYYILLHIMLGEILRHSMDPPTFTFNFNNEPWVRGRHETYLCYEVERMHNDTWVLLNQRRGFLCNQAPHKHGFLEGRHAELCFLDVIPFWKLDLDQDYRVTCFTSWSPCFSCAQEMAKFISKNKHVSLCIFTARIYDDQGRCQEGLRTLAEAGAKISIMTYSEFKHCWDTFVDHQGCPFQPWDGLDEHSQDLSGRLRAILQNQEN
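Read-out is eYFP fluorescence (Ex 488/Em 500-530) from Vif-expressing HeLa A3G-eYFP cells; more signal means A3G escaped Vif-mediated degradation. Cells plated overnight, compound pinned in, incubated overnight at 37 deg C.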
LDHA inh – blocks human lactate dehydrogenase A. P00338. purified LDHA, NADH/diaphorase-resazurin fluorescence; active compounds read low. activity change, % (values are at about 110 or 230 µM). hit rate 0.15% among 480,000. AID 1347041; in the data active = activity change below about -30%; inconclusive = mostly about -25% to -30%;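 note: plate controls were DMSO wells for no effect and wells without enzyme for full effect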
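Remaining NADH was detected by diaphorase (0.133 mg/mL) converting 37 µM resazurin to fluorescent resorufin, read at 0 and 20 minutes. The preceding 5-minute room-temperature reaction used 2 nM LDHA, 0.2 mM sodium pyruvate and 0.06 mM NADH at pH 7.4.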
Apoferritin bind – candidate novel general anesthetic via apoferritin binding; AID 485281; hit rate 0.074% among 350,000; P02791; apoferritin/1-aminoanthracene competitive binding, fluorescence; Potency, µM (titrated, usually from 77.5 µM), for inactives: at the highest dose activity change, negative = displacement, hits mostly inhibitors; note: potency is the fitted concentration of half-maximal effect; % is set by controls: 0 for no effect and ±100 for the full control effect; nearly all actives have a fitted effect of over 20% in size
Target sequence (P02791 2-175 limits assumed): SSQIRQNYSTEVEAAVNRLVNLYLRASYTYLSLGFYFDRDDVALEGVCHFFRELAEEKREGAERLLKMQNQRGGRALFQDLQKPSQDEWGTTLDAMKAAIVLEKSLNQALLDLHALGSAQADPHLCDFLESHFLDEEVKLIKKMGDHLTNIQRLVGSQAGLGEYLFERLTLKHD
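Apoferritin-based anesthetic binding model; compound displacement of fluorescent 1-AMA measured as endpoint fluorescence after 10 minutes at room temperature, scaled to free-ligand and complex controls.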
Vif-A3F inh – blocks the Vif interaction with APOBEC3F; AID 602313; HeLa A3F-eYFP + Vif (tagged APOBEC3F with the HIV-1 protein that degrades it), YFP fluorescence increase; Potency, µM (top dose mostly 46.1 µM), for inactives: top-dose activity, negative = active; hit rate 0.2% among 390,000; note: potency is the fitted concentration of half-maximal effect; % of control where 0% means no effect; nearly all actives have a fitted effect of over 65% in size
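Fluorescence increase (Ex 488/Em 500-530) after overnight compound treatment at 37 deg C flags inhibition of Vif-driven A3F-eYFP loss in stable HeLa A3F-eYFP/Vif cells seeded overnight beforehand.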
Epigenetic reg – regulators of epigenetic silencing causing reporter derepression in mouse cells; murine LDR cells, GFP reporter derepression, 30 h; Potency, µM (titrated, usually from 53.9 µM), inactives show top-dose GFP activation, hits mostly activators; hit rate 0.2% among 280,000; note: potency is the fitted concentration of half-maximal effect; % of control where 0% means no effect; nearly all actives have a fitted effect of over 60% in size
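Murine LDR cells carrying a silenced, genomically integrated CMV-driven GFP reporter were exposed to compound for 30 hours at 37 C. After PBS washes, GFP-positive cells (20–120 um objects) were counted by laser-scanning microplate cytometry.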
* = called active by the depositor; i = inactive; ? = inconclusive; nt = not tested or not shown; [ ] = dose if it differs, or a comment. Unless noted, calls come from the whole dose curve; as a rule, active = well fitted curve in the direction sought with a large enough effect; inconclusive = small, poorly fitted or top-dose-only effect, or another doubt; inactive = no such curve, though single readings can be large; an effect the other way counts as inactive or inconclusive.

SMILES	Vif-A3G inh	LDHA inh	Apoferritin bind	Vif-A3F inh	Epigenetic reg
CCCCn1c(O)c(C(CC)=NCCc2ccccc2)c(=O)[nH]c1=O	-5%	-1	?	2%	-2%
O=C(COc1ccc(Br)cc1)N1CCN(Cc2ccncc2)CC1	-4%	-39*	-4%	5%	4%
O=[N+]([O-])c1ccc(NCc2ccccc2)c2nonc12	8%	-11	-2%	5%	22µM*
CC(C)CCCn1c(O)c(/C=C2/C=CC=N2)c(=O)[nH]c1=O	?	-2	-22%	25µM*	3%
CCOc1ccc(N2C(=O)/C(=C/c3ccco3)C(=O)NC2=S)cc1	3%	-37*	-19%	1%	nt
O=C(Cc1ccccc1)N1CCN(Cc2ccccn2)CC1	2%	-15	41%	1%	6%
CN(C)c1ccc(-[n+]2c(-c3ccccc3)cc(-c3ccccc3)cc2-c2ccccc2)cc1	-5%	-5	?	-6%	4%[10.1 µM]
COc1ccc(OCC(=O)N2CCN(Cc3cc(=O)n4nc(-c5ccc(OC)cc5)sc4n3)CC2)cc1	2%	-5	53%	2%	-1%
CCS(=O)(=O)N1N=C(c2cccc(NS(C)(=O)=O)c2)CC1c1ccccc1 (stereo not given)	10µM*	2	-6%	10µM*	?
Cn1c(NN=O)nc2ccccc21	1%	-8	-15%	-13%	11µM*
O=C1NC(=S)NC(=O)C1=Cc1ccc(Br)s1	?	-38*	-8%	?	nt
Cc1ccc(-c2nc3ccccc3c(=O)n2-c2nccs2)cc1	0%	-8	-16%	-9%	5%
CN1C(=O)/C(=C\c2ccc(Br)s2)C(=O)NC1=S	1%	-13	-5%	?	nt
CC1CCCN(C(=O)CCl)C1 (stereo not given)	1%	-7	-10%	-1%	0%
CCCCn1c(O)c(C(=O)/C=C/c2c[nH]c3ccccc23)c(=O)[nH]c1=O	3.2µM*	-1	-9%	-339%	?
CC(C)CC(N(C)C)C1(c2ccc(Cl)cc2)CCC1 (stereo not given)	-4%	2	-20%	-2%	4%
CCN(CC)c1ccc(N=Cc2c(O)n(CCC3=CCCCC3)c(=O)[nH]c2=O)cc1	-5%	1	4%	22µM*	22µM*
Cc1cccc(-n2c(/C=C/c3c(C)[nH]c4ccccc34)nc3ccccc3c2=O)c1	-10%	-2	9%	10µM*	4µM*
O=C1NC(=O)C(=Cc2ccccc2Oc2ccc(F)cc2)C(=O)N1	-7%	-40*	-19%	-4%	1%
O=C1NC(=O)N(Cc2ccc(F)cc2)C(=O)/C1=C\C=C\c1ccco1	?	-3	-17%	10µM*	10%
Cc1cccc(-n2c(O)c(/C=C/C=Nc3ccccc3)c(=O)[nH]c2=O)c1	5%	-6	1%	10µM*	8%
O=C(Nc1cc[c]([Sb](=[O])([OH])[OH])cc1)c1ccccc1	-2%	?	nt	nt	nt
O=C1NC(=O)N(Cc2ccccc2)C(=O)/C1=C\c1ccco1	-14%	2	-20%	-35%	6%
CN1CCN(Cc2nc3ccccc3n2C)CC1	0%	1	-11%	0%	0%
Cc1c2ccncc2c(C)c2c1[nH]c1ccccc12	?	-13	-2%	10µM*	?
SMILES	Vif-A3G inh	LDHA inh	Apoferritin bind	Vif-A3F inh	Epigenetic reg
CCCCN=C[C@]12CCC(O)CC1(O)CCC1[C@@H]2CC[C@]2(C)[C@H](C3C=CC(=O)O3)CCC12O (stereo not given in full)	-16%	-7	5%	18%	nt
CC1(C)OC(c2ccccc2)=C/C(=C/C=C2C(=O)NC(=S)NC2=O)O1	12%	2	-15%	?	-4%
O=c1[nH]c(CN2CC=C(c3ccccc3)CC2)nc2scc(-c3ccccc3)c12	?	-10	-14%	10µM*	?
Cc1cccc(OCC(=O)N2CCN(Cc3ccncc3)CC2)c1	-3%	?	-4%	-3%	1%
CCN1C[C@@]2(COC)C3[C@@H](OC)[C@H]4[C@@H]1[C@@]3(C1C[C@H]3[C@H](O)C1[C@]4(O)C[C@H]3OC)[C@@H](OC)C[C@H]2O (stereo not given in full)	-3%	-3	nt	2%	nt
Cc1cccc(-n2c(/C=C/c3ccc([N+](=O)[O-])o3)nc3ccccc3c2=O)c1	?	8	-12%	8.9µM*	0%
Cc1ccc(CNC(=O)c2ccccc2NC(=O)c2nsc3ccccc23)cc1	-8%	-1	7%	13µM*	3%
COc1cccc(C2=CC(c3cc(Br)ccc3F)n3nnnc3N2)c1 (stereo not given)	?	-1	-5%	-1%	5%
CN1/C(=C\C=C2C(=O)NC(=S)NC2=O)C(C)(C)c2ccccc21	-11%	-12	-9%	i	18µM*
CN1C2CCC1CC(OC(=O)c1ccc(Cl)cc1)C2 (stereo not given)	2%	-9	-8%	0%	-1%
CCCCn1c(O)c(C=NCCCn2ccnc2)c(=O)[nH]c1=O	1%	-7	-6%	4%	-6%
CN1C(=O)C(=Cc2ccc(N3CCOCC3)o2)C(=O)N(C)C1=O	-10%	2	1%	11µM*	-2%
CN(C(=O)Cc1ccc2c(c1)OCO2)C1CCCN(Cc2ccccc2F)C1 (stereo not given)	0%	-3	nt	0%	nt
COc1ccc(C)cc1NC(=O)c1c(C)nn(Cc2ccccc2)c1Cl	-2%	-7	-4%	-9%	-1%
Cc1ccc(C)c(NC(=O)CSc2nnc([C@@H](N)Cc3c[nH]c4ccccc34)o2)c1	0%	1	-14%	9%	-1%
Cc1ccccc1-n1c(O)c(/C=C/C=Nc2ccccc2)c(=O)[nH]c1=O	0%	1	-13%	20µM*	4%
CNS(=O)(=O)c1ccc(N=Cc2c(O)n(-c3cccc(C)c3)c(=O)[nH]c2=O)cc1	-5%	-5	-13%	0%	-1%
O=C(CNC(=O)OCc1ccccc1)Nc1ccc(Br)cc1C(=O)c1ccccc1Cl	-5%	-2	1%	1%	0%
CC(C)c1ccc(N2C(=O)NC(=O)/C(=C/C=C/c3ccco3)C2=O)cc1	8.9µM*	3	-14%	?	1%
CCOc1ccc(N2C(=O)NC(=O)/C(=C\c3ccccc3[N+](=O)[O-])C2=O)cc1	0%	-53*	-10%	-12%	-1%
CCOc1ccccc1N=C1SCCCN1C	2%	-38*	-8%	1%	2%
[O]=[Sb]([OH])([OH])[c]1ccccc1	1%	-38*	nt	nt	nt
NC12CN3CN(CN(C3)C1)C2 (tested in a mixture with another compound)	3%	-5	0%	0%	0%
c1ccc2c(c1)[nH]c1cnccc12	2%	-12	94%	2%	-4%
